# Sampled rows, rich in hits. Any-hit rate of the full collection: about 8.3%.
# HCMV antiviral = human cytomegalovirus inhibition; AID 1259415; 410,000 tested, 4.5% active; HFF cells, HCMV-luciferase reporter, 72 h; active compounds read low; activity change, negative = inhibition, % at 57.5 µM; in the data active = activity change below about -60%; inconclusive = no clear call, values can overlap the other calls; inactive = above about -39%
#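 Inhibition of viral replication was scored as loss of reporter luminescence in HFFs infected with HCMV-luciferase (MOI 1 PFU/cell) for 72 h; compounds tested at 2 doses, normalized to buffer and Salinomycin controls.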
# MARV entry inh = inhibitors of Marburg virus binding or cell entry; Marburg virus pseudotyped entry inhibition, cell reporter; Potency, µM (titrated, usually from 37.8 µM), for inactives: at the top dose activity change, negative = inhibition, hits mostly inhibitors; 300,000 tested, 1.8% active; AID 540276; calls by dose curve; tested in HEK293 cells; also: potency is read from the fitted curve at half-maximal effect
# FMDV antiviral = foot and mouth disease virus antiviral activity | FMDV antiviral cell-based qHTS | 410,000 tested, 1.2% active | Potency, µM (doses to about 57.9 µM), without a hit: at the highest dose activity change, negative = inhibition, hits mostly inhibitors; calls by dose curve; tested in HEK293T cells; also: read-out not given here; potency is read from the fitted curve at half-maximal effect; nearly all actives have a fitted effect of over 45% in size
# Lassa entry inh = blocks Lassa virus binding to or entry into cells; Lassa virus pseudotype entry inhibition, cell reporter; Potency, µM (top dose mostly 37.9 µM), inactives show at the highest dose activity change, negative = inhibition, hits mostly inhibitors; 300,000 tested, 1.2% active; calls by dose curve; tested in HEK293 cells; also: potency is read from the fitted curve at half-maximal effect; nearly all actives have a fitted effect of over 50% in size
# FBPA Giardia inh = Giardia lamblia aldolase inhibition; purified Giardia FBPA; Potency, µM (titrated, usually from 59.6 µM), without a hit: top-dose activity, negative = inhibition, actives largely listed as inhibitors; A8B2U2; AID 2451; 290,000 tested, 0.71% active; also: potency is read from the fitted curve at half-maximal effect; nearly all actives have a fitted effect of over 55% in size
# Target sequence (A8B2U2 whole entry, looked up): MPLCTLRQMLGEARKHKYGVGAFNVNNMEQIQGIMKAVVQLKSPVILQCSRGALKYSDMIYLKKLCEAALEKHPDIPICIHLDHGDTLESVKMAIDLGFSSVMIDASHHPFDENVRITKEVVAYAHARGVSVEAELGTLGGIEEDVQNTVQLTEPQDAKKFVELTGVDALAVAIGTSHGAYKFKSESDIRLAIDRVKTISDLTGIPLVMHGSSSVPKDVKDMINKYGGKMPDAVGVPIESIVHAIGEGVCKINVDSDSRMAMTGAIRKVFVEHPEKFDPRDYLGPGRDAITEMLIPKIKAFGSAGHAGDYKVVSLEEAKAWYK
#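 Giardia FBPA (40 nM reagent) was preincubated 10 min at RT with compound (up to 57.5 uM final), then substrate plus GAPDH/TPI/NAD/arsenate coupling system with diaphorase/resazurin was added; resorufin fluorescence (525/598 nm) was read after 20 min.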
# HCV inhibitor = HCV inhibition | Huh7.5.1 HCVcc-Cre infection, luciferase reporter, 44 h | Potency, µM (series often up to 41.8 µM), without a hit: at the top dose activity change, negative = inhibition, actives largely listed as inhibitors | AID 651820 | 340,000 tested, 3.4% active; also: potency is read from the fitted curve at half-maximal effect
#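 Compounds are dispensed onto cells plated 4 h earlier at 1,000 per well, with HCVcc-Cre virus (about 0.5 moi) added next. Following 44 h of culture, luminescent signal is measured for 15 sec after 15 min with substrate at room temperature.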
# Numbers without * were called inactive; ? = inconclusive; / = no result shown; [ ] = dose if it differs, or a comment. Unless noted, calls follow the shape of the dose curve; as a rule, active = well fitted curve in the direction sought with a large enough effect; inconclusive = small, poorly fitted or top-dose-only effect, or another doubt; inactive = no such curve, though single readings can be large; an effect the other way counts as inactive or inconclusive. % is scaled to controls: 0 for no effect and ±100 for the full control effect.
SMILES,HCMV antiviral,MARV entry inh,FMDV antiviral,Lassa entry inh,FBPA Giardia inh,HCV inhibitor
O=C(CN1c2ccccc2Sc2ccccc21)NNC(=S)Nc1ccc(Cl)cc1Cl,-21,-1%,17%,?,6%,-18%
COC(=O)C1CCN(C(=O)c2cc(-c3ccc(Cl)s3)nc3ccccc23)CC1,-33,/,35µM*,/,/,?
O=C(NCc1ccccc1)c1nc2ccccc2nc1-c1ccc(F)cc1,18,/,/,/,/,/
CCCCN(C)Cc1cc(=O)oc2ccc3ccccc3c12,38,/,-19%,/,-3%,-7%
CCOc1ccc(N(CC(=O)Nc2ccccc2OC)S(=O)(=O)c2ccccc2)cc1,-87*,/,2%,/,-4%,?
CN(C)c1ccc(CNC(=O)c2cnc(N3CCNC3=O)s2)cc1,8,/,/,/,/,/
Cc1cccc(NC(=O)CSc2nc3c([nH]c4ccccc43)c(=O)n2C)c1C,49,/,47%,-25%[46.1 µM],/,/
COc1cccc(-n2c(C)nc3c(cnn3-c3ccc(C)c(C)c3)c2=O)c1,12,?,4%,1%[46.1 µM],/,/
Cc1ccc(S(=O)(=O)Nc2cc(Cl)c3oc4c(c3c2)C(=O)CC(C)(C)C4)cc1,18,?,14%,0%[46.1 µM],/,/
CC(C)CCNC(=O)c1cc(Sc2ccc(F)cc2F)nc2ccccc12,-2,/,-12%,-17%[46.1 µM],/,/
CC(=O)Nc1ccc(C2C(=O)c3ccccc3C2=O)cc1,140,1%,20µM*,-11%,-2%,?
Cn1c(=O)n(C)c2cc([N+](=O)[O-])c(N3CCN(S(=O)(=O)c4ccc5ccccc5c4)CC3)cc21,-35,?,/,-29%,-9%,?
c1cc2c(cc1Cn1cnnn1)OCO2,11,?,7%,-2%,9%,22%
Cc1[nH]c2ccc(C(=O)NCCc3ccccc3Cl)cc2c1C,-28,/,38%,-16%[46.1 µM],/,/
CCN1CCN(CCCNC(=O)Cn2nc(C)n3c(cc4c(OC)cccc43)c2=O)CC1,-35,-4%[46.1 µM],-14%,/,/,/
Cc1ccc(NC(=S)NC(NC(=O)c2ccccc2C)C(Cl)(Cl)Cl)c(C)c1 (stereo not drawn),-26,23µM*,-26%,?,0%,?
O=C(NCC1CCN(c2ccc(S(=O)(=O)N3CCOCC3)cc2)CC1)c1ccc(Cl)cc1,?,?,40µM*,?,1%,?
Cc1c2ccccc2c(CSC(=N)N)c2ccccc12,/,/,?,/,-14%,/
CN(C)CCNc1oc(COc2ccc(-c3ccccc3)cc2)nc1C#N,-21,?,-26%,?,2%,10µM*
C=CC(=O)N1C/C(=C/c2ccccc2)C(=O)/C(=C\c2ccccc2)C1,-97*,2.8µM*,7.9µM*,?,/,6.3µM*
CCCCN(CC)C(=O)Cn1nc(C)c2c(C)n(-c3ccccc3)nc2c1=O,-4,/,-13%,10%[46.1 µM],/,/
CCN(CC)c1ccc(CNS(=O)(=O)c2cc3c(cc2C)NC(=O)CO3)cc1,0,/,1%,-2%[46.1 µM],/,/
O=C(CSc1nc2cc([N+](=O)[O-])ccc2n1-c1ccccc1)NCc1ccc2c(c1)OCO2,?,?,-23%,?,7.9µM*,?
CSc1ccc(CNC(=O)c2ccc(NC(=O)c3nsc4ccccc34)cc2)cc1,-96*,/,-5%,6%[46.1 µM],/,/
CN(/N=C\c1ccc(O)c(O)c1)c1nc(-c2ccccc2)cc(-c2ccccc2)n1,94,?,0%,?,?,11µM*
SMILES,HCMV antiviral,MARV entry inh,FMDV antiviral,Lassa entry inh,FBPA Giardia inh,HCV inhibitor
CCOc1ccc2[nH]c(=O)c(CN(CCO)Cc3nnnn3CCc3ccccc3)cc2c1,21,1%,-18%,10%,-12%,-12%
Cc1ccccc1NC(=S)NNc1ncc(C(F)(F)F)cc1Cl,1,?,-26%,-39%,21%,-5%
CC1CC(C)CN(C(=O)CSC2=Nc3ccccc3C3=NC(Cc4c[nH]c5ccccc45)C(=O)N23)C1 (stereo not drawn),/,?,-1%,2.6µM*,0%,-25%
OC(CN1CCOCC1)Cn1c(-c2cccc(Cl)c2)nc2ccccc21 (stereo not drawn),-102*,6%,1%,12%,0%,2%
O=C(NNc1c2ccccc2nc2ccccc12)C(O)c1ccccc1 (stereo not drawn),0,/,-9%,/,-3%,?
CCCCOc1ccc(C(=O)Nc2onc3c2CCCC3)cc1,99,?,-2%,?,/,/
CCOC(=O)C1CCN(C(=O)c2ccc3c(c2)NC(=O)/C(=C/c2ccccc2)S3)CC1,?,/,-6%,/,/,11µM*
O=C(Cc1csc(N2CCOCC2)n1)N/N=C/c1ccc(Cl)cc1Cl,2,?,?,?,1%,11µM*
CCOc1ccc(-c2ccc(/C=C3/C(=N)N4C(C)=CSC4=NC3=O)o2)c([N+](=O)[O-])c1,72,?,-25%,6%,-10%,-10%
CCc1cccc(NC(=O)c2cc(S(=O)(=O)N(C)C)ccc2N2CCCC2)c1,-21,?,-16%,-8%,2%,-7%
Cc1sc2ncnc(N3CCC(C(=O)N(C)CC(=O)Nc4cccc(F)c4)CC3)c2c1C,-88*,/,18µM*,/,/,/
CNC(=O)COc1ccc(NC(=O)CCn2nc(-c3ccc(C)cc3)c3ccccc3c2=O)cc1,-18,?,?,-2%[46.1 µM],/,/
Cc1ccc(NC(=O)COC(=O)c2ccco2)cc1,15,/,6%,/,-8%,3%
Cc1ccccc1NC(=S)Nn1cnnc1,21,/,-9%,/,/,12%
Cc1ccccc1N(C(=O)c1snc(C(N)=O)c1N)C(C(=O)NC1CCCCC1)c1ccc(O)cc1 (stereo not drawn),-33,?,2%,11µM*,1%,10µM*
Cc1ccc(S(=O)(=O)N2CCCc3cc(NC(=O)c4ccc(C(F)(F)F)cc4)ccc32)cc1,7,/,1%,?,/,/
COc1ccc(OC)c2sc(N(Cc3cccnc3)C(=O)c3ccc(C(C)=O)cc3)nc12,0,/,-13%,?,/,/
Cc1ccc(CNC(=O)CSCc2nc(-c3ccc(Cl)cc3)oc2C)cc1,-5,18%[46.1 µM],-22%,10%[46.1 µM],/,/
COc1ccc(C2=C(C)C(=O)N(Cc3ccc(C(=O)NCc4cccc(C)c4)cc3)S2(=O)=O)cc1,-20,/,-23%,?,/,/
Cn1nnnc1Sc1ncnc2scc(-c3cccc(C(F)(F)F)c3)c12,-99*,/,22µM*,/,/,/
Nc1nc(-c2ccccc2)cc(N2CCCCC2)n1,-63*,?,-4%,?,5%,-21%

# High-throughput results deposited in PubChem by National Center for Advancing Translational Sciences (NCATS).
